Measurements reported in PubChem BioAssay (EPA / NIEHS).
Active and inactive are the calls of the source. Rule for the calls: active = hit-call score of the fitted dose curve at least 0.9, where 1 is the maximum; inactive = score below 0.9.

Read-out: Cytochrome P450 2C19 (Homo sapiens) (UniProt P33261)
Test: LTEA_HepaRG_CYP2C19: Life Technologies and Expression Analysis (LTEA) Assay for CYP2C19 using HepaRG (AID 2283482)
Conditions: mRNA level, 48 h; actives raise or lower the signal
Procedure: LTEA_HepaRG is a cell based, multiplexed-readout assay that uses HepaRG, a human liver cell line, with measurements taken at 48 hours after chemical dosing on a 96-well plate.LTEA_HepaRG_CYP2C19 is one of 102 assay component(s) measured in the LTEA HepaRG cell culture assay. It is a marker of NR mediated metabolism.Data from the assay component LTEA_HepaRG_CYP2C19 was analyzed into 1 endpoint. This assay endpoint, LTEA_HepaRG_CYP2C19, was analyzed with bidirectional fitting relative to DMSO as the negative control and baseline of activity. Using a type of inducible reporter, measures of mRNA induction for gain or loss-of-signal activity can be used to understand regulation of transcription factor activity. To generalize the intended target to other relatable targets, this assay endpoint is annotated to the cyp intended target family, where the subfamily is xenobiotic metabolism.
A total of 1060 chemcials from the ToxCast library were tested in eight-point concentration-response experiments. Cell culture and cytotoxicity assays were conducted at Thermo Fisher Scientific's Custom Services facility (Madison, WI). A single lot of human HepaRG cells (Thermo Fisher Scientific, Frederick, MD) was used for the cell culture experiments. 96-well format collagen type I coated plates of human HepaRG cells were prepared using established methods. Briefly, cryopreserved HepaRG cells were thawed, plated at a density of approximately 100,000 cells/well in HepaRG Thaw, Plate, and General Purpose media (HPRG770, Thermo Fisher Scientific), and incubated for 48 hours. 0.5% DMSO was selected as vehicle control to balance the requisite need of DMSO in HepaRG cultures to maintain differentiation (for example, baseline metabolism, proportions of hepatocytes vs. cholangiocytes), while enabling further hepatic receptor pathway activation (for example, PXR and CAR) in response to chemical exposure. 48 hours after plating, the culture medium was replaced with HepaRG Serum-Free Incudtion Media. Cells were exposed to each test chemical in duplicate and maintained in CO2 incubators for another 48 hours. Chemical plates were thawed to room temperature and 200x concentrations of treatment groups were prepared. 8-point conentration-reponse curves were made with the highest exposure at 100 uM, followed by half-log dilutions, all in 0.5% DMSO. Each test plate contained variouse controls, induction positive controls (1mM phenobarbital), cytotoxicity positive controls ([…] aflatoxin B1), vehicle controls (0.5% DMSO), and total lysis controls (0.5% DMSO). Cell morphology images were taken using an Essen IncuCyte FLR automated microscope, with six 96-well plates imaged in about 24 minutes. Images were captured and exported and JPEG files. Spent culture media was transfered to black-well plates for the LDH assay, and remaining media was sorted at -80 C for later use. Cells were treated with RLT buffer and frozen until shipped for gene expression analysis. Total RNA was isolated from the cell suspension in 75 uL of Buffer RLT (Qiagen, Germantown, MD 20874) by Quintiles/Expression Analysis (Durham, NC) using a custom isolation procedure. Total RNA from each plate well was transferred to a preamplification plate. Fluidigm's 96.96 Dynamic ArrayTM (Fluidigm, Amsterdam, the Netherlands) technology was used for gene expression analyses by quantitative reverse transcription polymerase chain reaction (qRT-PCR, performed by Quintiles/Expression Analysis, Durham, NC)89. Standard TaqManTM Assays (Applied Biosystems/ThermoFisher Scientific, Foster City, CA) were used to assess the expression of 93 genes selected based on their selectivity and sensitivity to important hepatic receptors known to be modulated by environmental chemicals; importance in human hepatocyte functionality; and hepatotoxicity. […]

Cytochrome P450 2C19 (Homo sapiens), sequence (P33261 whole entry, looked up): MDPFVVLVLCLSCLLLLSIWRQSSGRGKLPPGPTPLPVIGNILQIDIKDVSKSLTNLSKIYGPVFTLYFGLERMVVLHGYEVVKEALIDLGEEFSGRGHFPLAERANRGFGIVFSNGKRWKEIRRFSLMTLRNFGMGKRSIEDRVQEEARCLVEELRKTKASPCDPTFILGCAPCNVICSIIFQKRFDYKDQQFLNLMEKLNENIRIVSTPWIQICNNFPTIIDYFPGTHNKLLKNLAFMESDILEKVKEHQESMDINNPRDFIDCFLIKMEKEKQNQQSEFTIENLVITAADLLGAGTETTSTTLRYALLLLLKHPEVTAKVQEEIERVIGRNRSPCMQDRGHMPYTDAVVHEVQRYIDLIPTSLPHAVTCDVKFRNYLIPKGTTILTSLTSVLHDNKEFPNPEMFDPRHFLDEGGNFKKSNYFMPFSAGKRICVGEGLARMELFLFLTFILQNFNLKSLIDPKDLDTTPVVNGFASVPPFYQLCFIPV

Row | SMILES | outcome | AC50
1 | CC[C@H](C)C(=O)O[C@H]1C[C@H](O)C=C2C=C[C@H](C)[C@H](CC[C@@H](O)C[C@@H](O)CC(=O)O)[C@H]21 | inactive | –
2 | NNC(=O)c1ccncc1 | inactive | –
3 | NC(N)=O | inactive | –
4 | O=C(O)c1cccc(C(=O)O)c1 | inactive | –
5 | C=CN1CCCC1=O | inactive | –
6 | Cn1c(=O)c2[nH]cnc2n(C)c1=O | inactive | –
7 | CCn1nc(C)c2c1C(=O)NCC(c1ccc(O)cc1)=N2 | inactive | –
8 | c1ccc2ncccc2c1 | inactive | –
9 | OC[C@H]1O[C@@](CO)(O[C@H]2O[C@H](CO)[C@@H](O)[C@H](O)[C@H]2O)[C@@H](O)[C@@H]1O | inactive | –
10 | CNC(C)=O | inactive | –
11 | CCCCCCCCCCCCCCO | inactive | –
12 | Cn1cc[nH]c1=S | inactive | –
13 | CCCCCCCCN(C)C | inactive | –
14 | CCCCCCCCCCCCCCCCOS(=O)(=O)O | – | 43.1 µM (active)
15 | Cc1nc(-c2ccccn2)ncc1C(=O)Nn1cc(C)c2cc(F)ccc21 | – | 1.02 µM (active)
16 | COc1cc(C(C)C)c2c(c1)S(=O)(=O)N(COc1cc(=O)n3cccc(OCCN4CCCCC4)c3n1)C2=O | – | 19.3 µM (active)
17 | OCCNCCO | – | 50 µM (active)
18 | COS(C)(=O)=O | inactive | –
19 | CC(=O)c1ccccc1 | inactive | –
20 | CCc1cccc(CC)c1N | inactive | –

Row | SMILES | outcome | AC50
21 | O=C(NO)C1(NS(=O)(=O)c2ccc(Oc3ccc(F)cc3)cc2)CCOCC1 | – | 12.8 µM (active)
22 | CC(C)c1nnc2ccc(-c3ocnc3-c3cc(F)ccc3F)cn12 | – | 91.6 µM (active)
23 | OC(CCl)CCl | inactive | –
24 | O=C1CN(N=Cc2ccc([N+](=O)[O-])o2)C(=O)N1 | inactive | –
25 | OC[C@H]1O[C@@H]2O[C@H]3[C@H](O)[C@@H](O)[C@@H](O[C@H]4[C@H](O)[C@@H](O)[C@@H](O[C@H]5[C@H](O)[C@@H](O)[C@@H](O[C@H]6[C@H](O)[C@@H](O)[C@@H](O[C@H]7[C@H](O)[C@@H](O)[C@@H](O[C@H]1[C@H](O)[C@H]2O)O[C@@H]7CO)O[C@@H]6CO)O[C@@H]5CO)O[C@@H]4CO)O[C@@H]3CO | inactive | –
26 | c1ccc2c(c1)-c1cccc3c1c-2cc1ccccc13 | – | 17.2 µM (active)
27 | CCCCCOC(C)=O | inactive | –
28 | C[C@@H](Oc1ccc(CNC(=O)c2cccnc2Oc2ccc3c(c2)OCO3)c(F)c1)C(=O)O | inactive | –
29 | CCCC(CCC)C(=O)O | inactive | –
30 | CCCCCCCC/C=C\CCCCCCCC(=O)OC[C@@H](O)[C@H]1OC[C@H](O)[C@H]1O | inactive | –
31 | OC(Cn1cncn1)(Cn1cncn1)c1ccc(F)cc1F | inactive | –
32 | CCCc1ccccc1 | inactive | –
33 | CCOc1ccc2[nH]cc(C(=O)NCc3ccccc3)c(=O)c2n1 | inactive | –
34 | O=C(O)c1cccc(C[C@@H]2COc3ccc(OCc4nc5cc(F)ccc5s4)cc3[C@@H]2O)c1 | – | 83.9 µM (active)
35 | Cc1nccn1-c1ccc(Sc2cccc(C3(C(N)=O)CCOCC3)c2)cc1 | – | 10.7 µM (active)
36 | c1ccc(C(O[C@@H]2CCCN(CCc3ccc4c(c3)OCO4)C2)c2ccccc2)cc1 | – | 79 µM (active)
37 | CCCCC(CC)C(=O)OCCOCCOCCOC(=O)C(CC)CCCC (stereo not given) | inactive | –
38 | O=S1(=O)CCCO1 | inactive | –
39 | CCCCCCCCCC | inactive | –
40 | O=c1[nH]cnc2c1ncn2[C@H]1CC[C@@H](CO)O1 | inactive | –
